Screening data: PubChem, several laboratories
Rce1 inhib – yeast Rce1p protease inhibitors, primary screen, biochemical, fluorescence, cell-free homogeneous. hit rate 0.27% among 290,000. yeast membranes, quenched prenylated peptide cleavage fluorescence. AID 2563, 2010. CAAX prenyl protease 2 (Saccharomyces cerevisiae (strain ATCC 204508 / S288c)), Q03530. calls only;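 active = fall in fluorescence gain of 50% or more versus controls, with final raw signal at or below 3038400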;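 note: plate controls were neutral control wells for no effect and wells lacking membranes for full effect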
Target sequence (Q03530 whole entry, looked up): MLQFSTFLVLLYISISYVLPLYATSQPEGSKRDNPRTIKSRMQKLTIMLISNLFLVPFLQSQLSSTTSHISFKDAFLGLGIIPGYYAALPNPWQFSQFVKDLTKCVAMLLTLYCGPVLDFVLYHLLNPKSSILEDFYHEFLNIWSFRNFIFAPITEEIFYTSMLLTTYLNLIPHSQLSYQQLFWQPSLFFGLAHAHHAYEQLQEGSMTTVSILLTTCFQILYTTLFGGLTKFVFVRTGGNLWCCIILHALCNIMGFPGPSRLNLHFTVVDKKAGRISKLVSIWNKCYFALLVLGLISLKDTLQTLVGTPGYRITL
NALP1 inh – NALP1 inflammasome inhibitors in reconstituted yeast, colorimetric, S. cerevisiae, triplicate retest; S. cerevisiae NALP1/ASC/caspase-1 growth, X-gal OD620, 72 h; hit rate 0.61% among 280,000; AID 2071, 2009; inhibition, % at 10 µM; in the data active = inhibition mostly above about 24%, no sharp cut-off; inactive = mostly below about 32%
PERK inh – block of dimerizer-induced PERK translation repression, primary screen, PERK inhibitor project, CHO PERK-DD cells, SEAP luminescence, HTS | CHO PERK-DD fusion, SEAP luminescence translation reporter | hit rate 0.17% among 220,000 | AID 1416, 2008 | Eukaryotic translation initiation factor 2-alpha kinase 3 (Homo sapiens), Q9NZJ5 | inhibition, % at 5.6 µM;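 active = inhibition above the mean inhibition of all tested compounds plus 3 SD, set separately per screening campaign, cut at about 2.9% in these data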;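 note: PERK kinase domain activated by AP20187 dimerizer at 100 nM; 0% = DMSO with dimerizer and 100% = rapamycin at 8.4 µM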
Yeast superoxide – reduction of superoxide in aged yeast, primary screen, HTS | S. cerevisiae aged cells, superoxide DHE fluorescence; stronger effect = lower value | superoxide response (% of plate mean), % at 10 µM | hit rate 0.18% among 330,000;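 active = superoxide response under a set limit, about three screen SD below normal, cut at about 65% in these data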;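 note: yeast aged for seven days with compound at 30 °C before DHE staining; 100% = average MFI of all compound-treated wells on the plate with controls excluded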
NLRP3 yeast inh – NALP3 inflammasome inhibitors in reconstituted yeast, primary screen, luminescence, uHTS; hit rate 0.39% among 330,000; Yeast reconstituted NLRP3/ASC/caspase-1, beta-gal luminescence, 24 h; inhibition, % at 10 µM;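 active = inhibition of 50% or more; inactive = inhibition below 50%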;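 note: plate controls were induced DMSO wells for no effect and uninduced yeast grown without galactose for full effect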
V-ATPase pH – regulators of yeast V-ATPase proton pumping, primary screen, pHLuorin cytosolic pH fluorescence. response, % at 10 µM. hit rate 0.37% among 350,000. S. cerevisiae. AID 504577, 2011; in the data active = response mostly above about 7.3%, no sharp cut-off; inactive = mostly below about 5.4%; note: actives read high
NALP3 yeast conf – NALP3 inhibitors retested in yeast, confirmation, luminescence, single concentration | shares compounds with NLRP3 yeast inh | yeast expressing human NALP3 | inhibition, % at 10 µM | hit rate 81% among 1,300; in the data active = inhibition above about 48%
Casp1 ASC ctr – CASP1-PYCARD signaling inhibition in yeast, confirmatory test, counterassay for NLRP3 inhibitor program, one-dose. shares compounds with NLRP3 yeast inh. hit rate 66% among 1,000. yeast expressing Caspase-1-ASC, luminescence counter screen. inhibition, % at 10 µM
NALP3 retest – NALP3 inhibitors in yeast, repeat test, confirmation, luminescence, single concentration, retest; shares compounds with NLRP3 yeast inh; yeast expressing human NALP3, luminescence read-out; inhibition, % at 10 µM; hit rate 53% among 1,000
Starred values were filed as active, the others as inactive; i = inactive; / = no result shown. Rows were chosen to be rich in hits. Some 1.6% of all compounds tested hit in one or more screens of this group. Cut-off read from the data, not from the text of the source, unless noted: active = inhibition above about 50%; inactive = the rest.

SMILES	Rce1 inhib	NALP1 inh	PERK inh	Yeast superoxide	NLRP3 yeast inh	V-ATPase pH	NALP3 yeast conf	Casp1 ASC ctr	NALP3 retest
O=C(Nc1cc(Cl)ccc1-n1cncn1)c1ccc([N+](=O)[O-])s1	i	45.2*	/	105.6	82.4*	2.3	90.8*	/	/
O=c1c2cc(Cl)ccc2nc(-c2ccc([N+](=O)[O-])cc2)n1O	i	-10.2	1.7	82.2	64.8*	10.3	67.8*	37.5	58.4*
CC(Oc1ccc(F)cc1)C(=O)Nc1cc(Cl)ccc1-n1cncn1 (stereo unspecified)	i	/	/	88.5	49.4	0.9	/	/	/
Nc1cc(=O)[nH]c(SCc2ccccc2)n1	/	/	/	/	/	-0.8	/	/	/
FC(F)(F)c1cccc(-c2nc3nc(Cl)c(Cl)nc3[nH]2)c1	i	36.7	0.5	119.9	60.6*	-3.1	97.4*	42.0	45.4
Cc1ccc(C(=O)c2coc3ccc(O)cc23)cc1	i	24.4	/	98.7	65.2*	-2.1	65.7*	49.8	47.5
CCCCCC(=O)N1CCN(CCN=CC2=C(O)CC(c3cccs3)CC2=O)CC1 (stereo unspecified)	i	-6.5	-1.2	80.2	50.6*	-2.7	64.8*	54.9*	44.2
N#Cc1ccc(-c2nc3cc(Cl)ccc3c(=O)n2O)cc1	i	41.5*	/	90.5	63.4*	-4.6	72.3*	50.8*	63.6*
O=C(N/N=C/c1cccs1)c1ccc2ccccc2c1	i	7.6	/	100.2	66.3*	-2.9	81.3*	67.5*	66.3*
Cc1ccc(C)c(CSc2nnc(CCN)o2)c1	i	2.8	1.8	100.5	72.3*	-0.1	79.6*	64.7*	71.7*
CCCCCC(=O)N1CCN(CCN=CC2=C(O)CC(c3ccco3)CC2=O)CC1 (stereo unspecified)	i	-14.9	0.2	102.1	53.4*	0.2	54.4*	42.9	51.8*
Cc1ccc(OCc2nc(-c3cccnc3)no2)cc1C	i	12.2	-0.4	89.7	51.0*	3.3	61.4*	35.8	39.9
CCCCCCCCCCCCCCCC[N+](C)(C)CCN(Cc1ccc(OC)cc1)c1ncccn1	/	/	/	91.4	52.4*	0.9	20.7	/	/
C[C@H](CO)N1C[C@H](C)[C@@H](CN(C)C(=O)Nc2cc(F)ccc2F)Oc2ncc(-c3cccc(F)c3)cc2C1=O	/	/	/	/	/	0.9	/	/	/
O=C(Nc1cccnc1)c1cc(-c2ccccc2)on1	i	-101.9	0.7	87.3	50.2*	1.7	39.8	/	/
O=S(=O)(O)c1ccc2c(c1)C(C(Cl)(Cl)Cl)OC(C(Cl)(Cl)Cl)O2 (stereo unspecified)	/	/	/	/	/	-2.0	/	/	/
COc1ccc(C(=O)C2CCCN(Cc3cc(C)c(O)c(C)c3)C2)c(OC)c1 (stereo unspecified)	i	28.8	/	108.1	5.6	-0.7	/	/	/
C[C@@H]1CN([C@@H](C)CO)C(=O)CCCn2nncc2CO[C@H]1CN(C)C(=O)c1ccncc1	/	/	/	/	/	-0.2	/	/	/
O=C(/C=C/C(Cl)(Cl)Cl)Nc1ccc(Cl)cc1	/	/	/	/	/	-0.8	/	/	/
COc1ccc(NC(=O)N(C)C[C@H]2Oc3ncc(Br)cc3C(=O)N([C@H](C)CO)C[C@@H]2C)cc1	/	/	/	/	/	-1.1	/	/	/
O=C(c1ccco1)N1CCN(c2ncnc3scc(-c4ccc(Cl)cc4)c23)CC1	/	/	/	/	/	1.3	/	/	/
Cc1cnc(C2OCCO2)c2cccc([N+](=O)[O-])c12	/	/	/	/	/	0.2	/	/	/
CCCCCCCCCCCCCCCC[n+]1cccc2ccccc21	/	98.5*	0.7	136.6	73.0*	10.5	11.6	/	/
CCN(CC(O)Cn1c2ccccc2c2ccccc21)S(=O)(=O)c1ccc(F)cc1 (stereo unspecified)	i	1.4	-1.2	107.0	36.9	1.8	/	/	/
CC(Oc1ccccc1)C(=O)Nc1cc(Cl)ccc1-n1cncn1 (stereo unspecified)	i	/	/	98.9	56.9*	8.2	58.7*	52.3*	46.0
SMILES	Rce1 inhib	NALP1 inh	PERK inh	Yeast superoxide	NLRP3 yeast inh	V-ATPase pH	NALP3 yeast conf	Casp1 ASC ctr	NALP3 retest
O=C(Nc1cccc(S(=O)(=O)N2CCOCC2)c1)c1ccc2ccccc2n1	i	/	0.3	127.3	-103.5	-3.9	-2.5	/	/
COc1ccc2sc3ccccc3c(=O)c2c1	i	17.3	0.4	88.8	24.0	-2.6	/	/	/
CCc1nc(SCc2cccnc2)c2c(=O)n(C)c(=O)n(C)c2n1	i	/	-0.4	90.0	53.3*	-6.1	67.5*	58.2*	47.8
O=C(CSc1ccc(-c2ccc(F)cc2)nn1)NCc1ccco1	i	-5.1	-0.1	105.4	-89.2	2.2	/	/	/
O=C(Nc1cccc(S(=O)(=O)N2CCCC2)c1)c1ccc2ccccc2n1	i	15.3	0.1	132.2	-128.3	-1.4	-11.7	/	/
N#Cc1ccsc1NC(=O)c1ccc(Cl)c([N+](=O)[O-])c1	i	-15.6	4.3*	115.0	77.9*	1.4	81.3*	/	/
Cn1nnc(NC(=S)NC(=O)c2cccc3ccccc23)n1	i	12.6	/	101.8	55.5*	-0.1	63.5*	71.3*	54.7*
COC(=O)C12CCC3(SCCS3)C(C(=O)OC)(CCC13SCCS3)C2	i	30.7	0.5	110.8	58.1*	-4.6	22.0	/	/
O=C(C[n+]1ccccc1)N/N=C/c1cc(Br)ccc1O	i	-7.6	/	89.6	63.7*	2.8	66.5*	51.4*	65.6*
COc1cccc(S(=O)(=O)N(C)C[C@@H]2OCc3cnnn3CCCC(=O)N([C@@H](C)CO)C[C@@H]2C)c1	/	/	/	/	/	2.3	/	/	/
O=C(Nc1ccccc1)c1cc2ccccc2c(=O)s1	i	23.1	0.3	102.2	58.8*	-0.6	10.3	/	/
COc1ccccc1S(=O)(=O)N(C)C[C@@H]1OCc2cn(nn2)CCCC(=O)N([C@@H](C)CO)C[C@H]1C	/	/	/	/	/	1.6	/	/	/
COc1cc(C=C(C#N)c2ccc([N+](=O)[O-])cc2)ccc1O	/	/	/	/	/	-2.2	/	/	/
CCCCN1C(=S)NC[C@@H]1Cc1cccc2ccccc12	i	/	/	110.8	9.3	-0.1	/	/	/
Cn1nc(-c2ccc(Cl)cc2)nc2c(=O)n(C)c(=O)nc1-2	i	48.1*	-0.2	i	96.2*	/	99.0*	99.0*	99.0*
CCC(=Nc1ccccc1OC)C1=C(O)CC(c2ccccc2)CC1=O (stereo unspecified)	i	-7.1	0.1	67.5	37.7	1.2	/	/	/
